Measurements: PubChem BioAssay AID372 (MTDP, 2006)
Values joined by “and” are separate entries in the source; they are usually repeats but may differ in a detail not shown here. Equal values may be shown once. The campaign covered roughly 100,000 compounds. About 770 (0.77%) were called active. Rule as the data show it: active = inhibition above about 50%; inactive = the rest. The sample as a whole holds a higher share of actives than the screen did.

What follows are compounds tested against Gag-Pol polyprotein (Human immunodeficiency virus type 1 group M subtype B (isolate HXB2)) (UniProt P04585) (assay: RNase H inhibition, HIV 1 Gag Pol polyprotein, FRET biochemical assay, screening (AID 372)). Conditions: HIV-1 RT RNase H, FRET RNA/DNA substrate fluorescence; at 10 µM; stronger effect = higher value.

SMILES | inhibition
CC(=O)c1cccc(NC(=O)/C(=C\c2ccc(Br)cc2)NC(=O)c2ccc(C)cc2)c1 | 42% (inactive)
O=C(Nc1ccc(Cl)cc1)c1ccc(Br)o1 | 8% (inactive)
CCOc1ccccc1NC(=O)CCN1C(=O)/C(=C/c2ccccc2Cl)SC1=S | 13% (inactive)
CCOc1ccc(C(=O)NC(=S)Nc2ccccn2)cc1Cl | 12% (inactive)
CCOc1ccccc1NC(=O)CN(c1ccc(C)c(Cl)c1)S(C)(=O)=O | 8% (inactive)
COCCCNC(=O)CN(c1ccc(Cl)cc1)S(=O)(=O)c1ccccc1 | 0% (inactive)
COc1ccc(/C=C\C(=O)c2c(-c3ccccc3)c3cc(C)ccc3[nH]c2=O)cc1OC | 18% (inactive)
Cc1cc(Cl)ccc1OC(=O)c1ccc(Cl)cc1 | 51% (active)
O=C1NC(=S)NC(=O)C1=Cc1cccc(OC(=O)c2ccc(Cl)cc2)c1 | 30% (inactive)
Cc1sc(NC(=O)c2ccc(F)cc2)c(C(N)=O)c1C | 8% (inactive)
Cc1ccc(C)c(NC(=S)NC(=O)c2ccc(C)c([N+](=O)[O-])c2)c1 | 33% (inactive)
O=C1NC(=O)C(=Cc2cccn2-c2ccc(Cl)cc2)C(=O)N1 | 57% (active)
O=c1oc2ccccc2cc1-c1nn(-c2ccccc2)cc1/C=N/O | 21% (inactive)
Cc1cccc(N2CCN(C(=O)c3ccc(Br)cc3)CC2)c1C | 18% (inactive)
COc1cc(NC(=O)C(F)(F)F)c(Cl)cc1NC(=O)c1ccccc1 | 0% (inactive)
Cc1cc(C)c2oc(-c3ccc(C)c(NC(=O)COc4cccc(C)c4C)c3)nc2c1 | 0% (inactive)
COc1ccc(C(=O)OCC(=O)c2ccc([N+](=O)[O-])cc2)cc1OC | 7% (inactive)
CCOC(=O)c1c(NC(C)=O)sc2c1CCN(C(=O)OCC)C2 | 9% (inactive)
CC(=O)N(c1ccccc1)C1CC(C)Nc2ccccc21 (centres undefined) | 1% (inactive)
C=CCN1C(=O)/C(=C\c2ccc(-c3ccc([N+](=O)[O-])cc3)o2)C(=O)NC1=S | 10% (inactive)
COc1ccc(NC(=O)c2ccc(-c3ccccc3)cc2)cc1 | 8% (inactive)
COc1ccc(C(=O)Nc2ccc(-c3nc4cc(C)c(C)cc4o3)cc2)cc1Cl | 51% (active)
O=C(Nc1ccc(O)cc1)Nc1ccc(Cl)cc1 | 17% (inactive)
O=C(NC(=S)Nc1cc(Cl)c(Cl)cc1Cl)c1ccc(F)cc1 | 13% (inactive)
CCOc1ccc(-n2sc3c(c2=S)-c2cc(C)ccc2N(Cc2ccccc2)C3(C)C)cc1 | 32% (inactive)
CCc1c(C)sc(NC(=O)C2CCCO2)c1C(N)=O (centres undefined) | 0% (inactive)
CCN1CCn2c3c(c4cc(Br)ccc42)CCCC31 (centres undefined) | 7% (inactive) and 3% (inactive)
Cc1cc(/C=C2/C(=O)NC(=O)N(Cc3ccco3)C2=O)c(C)n1-c1ccc(Cl)cc1 | 12% (inactive)
O=C(Nc1ccc(Cl)cc1)O/N=C\c1ccc(Br)cc1 | 29% (inactive)
